# Test results taken from PubChem BioAssay (EPA / NIEHS).
# Several values for one entry are separate records, joined by “and”; a condition that tells them apart may be missing. Identical values can stand only once. Results filed as inconclusive are left out. The source holds several records for some structures; these can differ, active in one and inactive in another. Activity calls are given as the source filed them. Rule for the calls: active = hit-call score of the fitted dose curve at least 0.9, where 1 is the maximum; inconclusive = response in the unintended direction; inactive = score below 0.9.
# Experiments:
# [1] = biological target: Estrogen receptor (Homo sapiens) (UniProt P03372); assay: ATG_hERa_XSP1: Attagene TRANS-FACTORIAL Multi-Species (XSP1) HepG2 Assay for human Estrogen Receptor (ESR1) (AID 2283780)
# Chain of Estrogen receptor (Homo sapiens) (P03372 whole entry, looked up, the tested form may be a part): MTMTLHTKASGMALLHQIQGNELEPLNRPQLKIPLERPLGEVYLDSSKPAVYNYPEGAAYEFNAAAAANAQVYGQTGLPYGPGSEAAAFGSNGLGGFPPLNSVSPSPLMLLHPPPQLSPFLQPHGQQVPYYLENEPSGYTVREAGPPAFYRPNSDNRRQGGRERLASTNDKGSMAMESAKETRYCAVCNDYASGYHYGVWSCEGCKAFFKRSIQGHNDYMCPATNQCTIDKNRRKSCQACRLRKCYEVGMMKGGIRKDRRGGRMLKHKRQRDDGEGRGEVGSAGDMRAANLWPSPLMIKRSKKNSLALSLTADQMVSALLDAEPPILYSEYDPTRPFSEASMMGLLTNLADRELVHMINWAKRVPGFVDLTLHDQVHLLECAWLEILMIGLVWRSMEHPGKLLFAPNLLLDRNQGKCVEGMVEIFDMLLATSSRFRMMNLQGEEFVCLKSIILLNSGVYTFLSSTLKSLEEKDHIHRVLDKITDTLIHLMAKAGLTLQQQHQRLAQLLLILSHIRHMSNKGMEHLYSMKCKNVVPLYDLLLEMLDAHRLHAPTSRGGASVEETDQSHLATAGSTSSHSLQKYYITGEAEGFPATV
# How it was run: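 HepG2 cells transiently transfected with GAL4-UAS reporter units and chimeric NR-Gal4 constructs; 24 h after dosing, reporter mRNA quantified by RT-PCR and capillary electrophoresis. Medium contained 3 nM 6-alpha-fluorotestosterone; activity fitted as gain-of-signal versus DMSO.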
# [2] = test system: turtle Estrogen Receptor (ESR1), gene 101933533; assay: ATG_trERa_XSP1: Attagene TRANS-FACTORIAL Multi-Species (XSP1) HepG2 Assay for turtle Estrogen Receptor (ESR1) (AID 2283781)
# How it was run: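 HepG2 cells transiently transfected with GAL4-UAS reporter units and chimeric NR-Gal4 constructs, dosed for 24 h with 3 nM 6-alpha-fluorotestosterone present. Reporter mRNA was quantified by RT-PCR, fluorescent labelling and capillary electrophoresis, with gain of signal fitted relative to DMSO.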
# [3] = ACEA_ER_AUC_viability: ACEA Biosciences xCELLigence Real-Time Cell Analysis on Estrogen Receptor Agonism for Viability (AID 2283782);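 note: continuous compound exposure with impedance area under curve over 80 h; hit means loss of impedance signal meaning reduced cell growth or viability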
# How it was run: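 T-47D human breast cells in phenol red-free RPMI1640 with 10% charcoal-stripped FBS were dosed with an 8-point 1:4 dilution series from 100 uM top final concentration, in duplicate. Impedance-based growth was followed for 80 h; AUC analysed versus DMSO.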
# [4] = STM_H9_NormalizedViability: Cytotoxicity Assessment at 120 hours in the Stemina devTOX quickPredict H9 human embryonic stem cell (hESC)-based Assay (AID 2283784)
# How it was run: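 Undifferentiated H9 hESCs kept pluripotent were exposed to compound, with media and chemical replaced every 24h. CellTiter-Fluor protease-substrate fluorescence was background-corrected and normalized per plate to the 0.1% DMSO vehicle; signal loss indicates reduced viability.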
# [5] = test system: turtle Androgen Receptor (AR), gene 101947425; assay: ATG_trAR_XSP1: Attagene TRANS-FACTORIAL Multi-Species (XSP1) HepG2 Assay for turtle Androgen Receptor (AR) (AID 2283786)
# Experimental: (§1) ATG_XSP1_multi-species_TRANS is a cell-based, multiplexed assay created by modifying the existing Attagene TRANS-FACTORIAL system to include a panel of nuclear receptors from some or all the following species: human (Homo sapiens), mouse (Mus musculus), frog (Xenopus laevis), zebrafish (Danio rerio), chicken (Gallus gallus), and turtle (Chrysemys picta). The ECOTOX-FACTORIAL format uses HepG2, a human liver cell line, with measurements taken at 24 hours after chemical dosing in a 24-well plate. Xsp1 included 3 nM 6-alpha-fluorotestosterone to partially stimulate the androgen receptor.ATG_trAR_XSP1 is one of 29 assay components measured or calculated from the ATG_XSP1_multi-species_TRANS assay. It is designed to make measurements of mRNA induction, a form of inducible reporter, as detected with fluorescence intensity signals by Reverse transcription polymerase chain reaction (RT-PCR) and Capillary electrophoresis technology.The assay endpoint ATG_trAR_XSP1 was analyzed in the positive analysis fitting direction relative to DMSO as the negative control and baseline of activity. Using a type of inducible reporter, measures of mRNA for gain-of-signal activity can be used to understand the reporter gene at the transcription factor-level as they relate to the gene AR. Furthermore, this assay endpoint can be referred to as a primary readout, because this assay has produced multiple assay endpoints where this one serves a reporter gene function. To generalize the intended target to other relatable targets, this assay endpoint is annotated to the nuclear receptor intended target family, where the subfamily is steroidal.
# Human liver HepG2 cells are transiently transfected with multiple reporter transcription units (MRTUs) in 6-well plates using FuGene 6 reagent (Roche; 3 ml FuGene/1 mg DNA). The MRTU constructs are regulated by a cis-regulating element (promoter). […] A major difference between the CIS and TRANS system is that in CIS activities of endogenous TFs are measured, whereas the TRANS assay evaluates changes in activities of exogenous, chimeric NR-Gal4 proteins. […] At the end of 24 hour incubation, total RNA was isolated using TriZol reagent (Invitrogen). The isolated RNA is then reverse-transcribed using oligo(dT) primer and Mo-MLV reverse transcriptase (Invitrogen) with DNAse I (Ambion) treatment for 30 min. The one-tenth of the produced cDNA was amplified by PCR using Taq DNA polymerase (Invitrogen) and two reporter sequence-specific primers. The PCR products were fluorescently labeled by primer extension with 6-arboxyfluorescein (6-FAM) 5'-labeled reporter sequence-specific primer (2 min at 95 C, 20 s at 68 C and 10 min at 72 C) and these products were digested with 5U of HpaI (New England Biolabs) for 2h at 37 C. The fragments were purified using Qiaquick PCR columns (Qiagen), analyzed on an ABI 3130xL genetic analyzer (Applied Biosystems) with peak positions identified by using a set of X-rhodamine (ROX)-labeled MapMarker1000 molecular weight standards (BioVentures). The raw capillary electrophoresis data was processed using Attagraph software (Attagene).
# [6] = biological target: Estrogen receptor beta (Homo sapiens) (UniProt Q92731); assay: ATG_hERb_XSP1: Attagene TRANS-FACTORIAL Multi-Species (XSP1) HepG2 Assay for human Estrogen Receptor (ESR2) (AID 2283788)
# Chain of Estrogen receptor beta (Homo sapiens) (Q92731 whole entry, looked up, the tested form may be a part): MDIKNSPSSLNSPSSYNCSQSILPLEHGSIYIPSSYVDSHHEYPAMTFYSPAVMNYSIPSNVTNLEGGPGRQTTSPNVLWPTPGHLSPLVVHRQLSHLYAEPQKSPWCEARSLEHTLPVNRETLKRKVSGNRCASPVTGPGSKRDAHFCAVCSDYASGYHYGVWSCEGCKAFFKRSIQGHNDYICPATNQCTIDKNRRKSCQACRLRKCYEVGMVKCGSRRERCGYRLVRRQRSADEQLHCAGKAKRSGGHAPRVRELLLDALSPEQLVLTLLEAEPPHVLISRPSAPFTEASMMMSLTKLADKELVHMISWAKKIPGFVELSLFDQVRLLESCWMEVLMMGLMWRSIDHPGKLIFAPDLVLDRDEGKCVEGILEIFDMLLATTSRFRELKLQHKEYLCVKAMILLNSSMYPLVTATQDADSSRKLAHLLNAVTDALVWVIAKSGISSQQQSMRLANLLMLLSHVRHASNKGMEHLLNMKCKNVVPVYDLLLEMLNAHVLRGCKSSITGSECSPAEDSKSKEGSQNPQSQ
# How it was run: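 Read-out: reporter mRNA induction by RT-PCR, HpaI digestion and capillary electrophoresis fluorescence, fitted in positive direction relative to DMSO baseline. Human liver HepG2 cells expressing ERβ-Gal4 fusion, dosed 24 h, medium containing 3 nM 6-alpha-fluorotestosterone.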
# AR (gene 367) [7] = biological target: AR (gene 367) (UniProt P10275); assay: ACEA_AR_antagonist_80hr: ACEA Biosciences xCELLigence Real-Time Cell Analysis on Androgen Receptor Antagonism for Proliferation (AID 2283787);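 note: hits lower the impedance growth signal relative to DMSO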
# Chain of AR (gene 367) (P10275 whole entry, looked up): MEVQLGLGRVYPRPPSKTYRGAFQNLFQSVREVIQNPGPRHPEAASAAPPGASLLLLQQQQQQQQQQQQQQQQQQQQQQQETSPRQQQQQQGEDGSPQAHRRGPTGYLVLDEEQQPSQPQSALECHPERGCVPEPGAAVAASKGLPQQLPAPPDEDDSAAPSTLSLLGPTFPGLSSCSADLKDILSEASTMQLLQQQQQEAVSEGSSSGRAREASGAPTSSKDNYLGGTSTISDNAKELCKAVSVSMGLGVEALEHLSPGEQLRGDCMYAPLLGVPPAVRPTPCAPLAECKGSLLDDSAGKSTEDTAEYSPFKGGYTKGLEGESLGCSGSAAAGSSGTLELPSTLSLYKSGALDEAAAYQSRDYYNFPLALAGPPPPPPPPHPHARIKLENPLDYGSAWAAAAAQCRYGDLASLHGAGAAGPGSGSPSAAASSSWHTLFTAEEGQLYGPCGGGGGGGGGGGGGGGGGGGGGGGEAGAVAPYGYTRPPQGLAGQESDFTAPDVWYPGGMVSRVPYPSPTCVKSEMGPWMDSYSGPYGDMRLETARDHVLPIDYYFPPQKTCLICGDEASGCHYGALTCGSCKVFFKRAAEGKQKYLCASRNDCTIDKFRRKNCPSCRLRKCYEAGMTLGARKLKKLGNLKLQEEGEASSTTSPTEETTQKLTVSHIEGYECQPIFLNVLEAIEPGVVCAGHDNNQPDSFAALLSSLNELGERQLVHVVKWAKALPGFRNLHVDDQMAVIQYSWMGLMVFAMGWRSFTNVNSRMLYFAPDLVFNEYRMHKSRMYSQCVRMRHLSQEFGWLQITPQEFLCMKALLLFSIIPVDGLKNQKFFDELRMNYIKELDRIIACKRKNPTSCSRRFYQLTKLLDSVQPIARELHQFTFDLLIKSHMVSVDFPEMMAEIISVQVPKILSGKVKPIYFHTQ
# How it was run: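 Impedance readout (RT-CES), 80 h post-dose; loss-of-signal vs DMSO baseline. 22Rv1 cells in assay medium. Compounds: 8-pt 1:4 series, max 100 uM final, up to 0.5% DMSO; n = 2.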
# AR (gene 367) [8] = biological target: AR (gene 367) (UniProt P10275); assay: ACEA_AR_agonist_80hr: ACEA Biosciences xCELLigence Real-Time Cell Analysis on Androgen Receptor Agonism for Proliferation (AID 2283783);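 note: hits increase impedance growth signal above DMSO baseline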
# How it was run: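 22Rv1 human prostate cancer cells were seeded after preconditioning in assay medium and monitored overnight, then dosed in an eight-point 1:4 dilution series from 100 uM (≤0.5% DMSO). Impedance-based growth was read at 80 h, gain-of-signal versus DMSO.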
# [9] = biological target: human Androgen Receptor (AR), AR (gene 367) (UniProt P10275); assay: ATG_hAR_XSP1: Attagene TRANS-FACTORIAL Multi-Species (XSP1) HepG2 Assay for human Androgen Receptor (AR) (AID 2283785)
# Chain of human Androgen Receptor (AR), AR (gene 367) (P10275 whole entry, looked up): as above
# Experimental: as §1, with “receptor.ATG_hAR_XSP1” for “receptor.ATG_trAR_XSP1”, “ATG_hAR_XSP1” for “ATG_trAR_XSP1”, “Using a type of inducible reporter, measures of mRNA for gain-of-signal activity can be used to understand the reporter gene at the transcription factor-level as they relate to the gene AR.” left out, “To generalize the intended target to other relatable targets, this assay endpoint is annotated to the nuclear receptor intended target family, where the subfamily is steroidal.” left out
# [10] = biological target: GAL4 Transcription Factor (Internal Marker), GAL4 (gene 855828) (UniProt P04386); assay: ATG_GAL4_XSP1: Attagene TRANS-FACTORIAL Multi-Species (XSP1) HepG2 Assay for GAL4 Transcription Factor (Internal Marker) (AID 2283789)
# Chain of GAL4 Transcription Factor (Internal Marker), GAL4 (gene 855828) (P04386 whole entry, looked up, the tested form may be a part): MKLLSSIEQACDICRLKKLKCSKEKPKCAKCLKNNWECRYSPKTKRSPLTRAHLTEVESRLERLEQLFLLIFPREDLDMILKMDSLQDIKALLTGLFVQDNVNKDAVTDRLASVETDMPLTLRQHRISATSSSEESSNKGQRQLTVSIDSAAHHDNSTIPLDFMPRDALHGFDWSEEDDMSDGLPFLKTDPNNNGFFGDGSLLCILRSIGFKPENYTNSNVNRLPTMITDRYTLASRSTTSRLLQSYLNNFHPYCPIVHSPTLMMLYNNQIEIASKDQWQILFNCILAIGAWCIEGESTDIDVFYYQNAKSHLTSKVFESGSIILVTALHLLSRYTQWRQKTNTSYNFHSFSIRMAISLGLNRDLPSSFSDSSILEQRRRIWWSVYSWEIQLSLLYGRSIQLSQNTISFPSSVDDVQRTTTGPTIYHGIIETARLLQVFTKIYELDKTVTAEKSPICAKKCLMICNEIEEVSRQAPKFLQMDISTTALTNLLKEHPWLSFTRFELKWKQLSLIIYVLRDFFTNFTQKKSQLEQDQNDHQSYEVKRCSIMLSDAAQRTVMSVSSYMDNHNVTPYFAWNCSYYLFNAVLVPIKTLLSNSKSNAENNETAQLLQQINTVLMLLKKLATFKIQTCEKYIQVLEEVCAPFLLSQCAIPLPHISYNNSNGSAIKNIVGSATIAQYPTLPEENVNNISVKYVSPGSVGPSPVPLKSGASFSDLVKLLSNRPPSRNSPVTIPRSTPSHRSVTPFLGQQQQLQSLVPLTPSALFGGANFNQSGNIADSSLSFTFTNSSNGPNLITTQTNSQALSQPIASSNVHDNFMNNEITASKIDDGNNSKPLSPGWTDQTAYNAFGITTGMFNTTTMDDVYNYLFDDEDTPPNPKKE
# How it was run: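 HepG2 cells transiently transfected with multiplexed GAL4-UAS reporter units were exposed for 24 h with 3 nM 6-alpha-fluorotestosterone present. Reporter mRNA was quantified by RT-PCR, FAM labelling, HpaI digestion and capillary electrophoresis; background-control readout, gain-of-signal versus DMSO.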
structure (smiles),measurement,setting,value
C#CCOS(=O)OC1CCCCC1Oc1ccc(C(C)(C)C)cc1 (configuration not stated),AC50,[1],5.29 µM (active)
same,AC50,[2],44.3 µM (active)
same,AC50,[3],87.4 µM (active)
same,AC50,[4],3.86 µM (active)
same,AC50,[5],1.6 µM (active)
same,AC50,[6],24.2 µM (active)
CCOC(=O)C(Cl)Cc1cc(-n2nc(C)n(C(F)F)c2=O)c(F)cc1Cl (configuration not stated),outcome,[3],inactive
N#Cc1nn(-c2c(Cl)cc(C(F)(F)F)cc2Cl)c(N)c1S(=O)C(F)(F)F (configuration not stated),AC50,[3],83.3 µM (active)
same,AC50,[4],66.1 µM (active)
same,AC50,AR (gene 367) [7],58 µM (active)
CO/C=C(/C(=O)OC)c1ccccc1Oc1cc(Oc2ccccc2C#N)ncn1,outcome,[1],inactive
same,outcome,[2],inactive
same,outcome,AR (gene 367) [8],inactive
same,outcome,[4],inactive
same,outcome,[9],inactive
same,AC50,AR (gene 367) [7],61.2 µM (active)
same,outcome,[6],inactive
same,outcome,[10],inactive
O=C(Nc1ccccc1)Nc1ccnc(Cl)c1,AC50,[3],81.3 µM (active)
same,AC50,AR (gene 367) [7],33.4 µM (active)
CCCCC(CC)COC(=O)c1ccccc1C(=O)OCC(CC)CCCC (configuration not stated),outcome,[1],inactive
same,outcome,[2],inactive
same,outcome,[3],inactive
same,outcome,[4],inactive
CCCC1COC(Cn2cncn2)(c2ccc(Cl)cc2Cl)O1 (configuration not stated),outcome,[1],inactive
same,outcome,[2],inactive
same,AC50,[3],92.1 µM (active)
same,outcome,AR (gene 367) [8],inactive
same,AC50,[4],71.2 µM (active)
same,AC50,AR (gene 367) [7],76.1 µM (active)
CCCCNC(=O)n1c(NC(=O)OC)nc2ccccc21,AC50,[3],18.1 µM (active)
same,outcome,AR (gene 367) [8],inactive
same,AC50,[4],7.21 µM (active)
same,AC50,AR (gene 367) [7],71.7 µM (active)
CC1=C(C(=O)Nc2ccccc2)SCCO1,outcome,AR (gene 367) [8],inactive
same,outcome,AR (gene 367) [7],inactive
N#Cc1cc(Br)c(O)c(Br)c1,outcome,AR (gene 367) [8],inactive
same,AC50,AR (gene 367) [7],53.5 µM (active)
COC(=O)c1ccccc1C(=O)OC,outcome,[3],inactive
same,outcome,[4],inactive
CCCN(CCC)c1c([N+](=O)[O-])cc(S(N)(=O)=O)cc1[N+](=O)[O-],AC50,[1],13.2 µM (active)
same,AC50,[2],33.4 µM (active)
same,AC50,[3],24 µM (active) and 82.5 µM (active) and 21.4 µM (active)
same,outcome,[3],inactive
same,outcome,[5],inactive
same,AC50,[6],14.8 µM (active)
same,AC50,[10],49.1 µM (active)
